# This is a sample that favours compounds with a hit; in the whole collection about 32% have one here.
# CYP2C19 inh: blockers of cytochrome P450 2C19 activity – biochemical, luminescence, ADME assay, primary screen; CYP2C19 Supersomes, luciferin-H EGE luminescence, 30 min; inhibition, % at 5 µM; hit rate 21% among 96,000; AID 778, 2007;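 active = CYP2C19 inhibition above a set limit at 5 µM in the primary screen, cut at about 50% in these data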;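 note: plate controls were negative control wells for no effect and 2.5 mM tranylcypromine positive control for full effect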
# CYP2C9 inhib: blockers of cytochrome P450 2C9 activity – biochemical, luminescence, ADME assay, primary screen; CYP2C9 Supersomes, luciferin-H conversion; inhibition, % at 5 µM; AID 777, 2007; hit rate 20% among 96,000; P11712;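 active = blocking of liver enzyme CYP2C9 beyond about 50% at 5 µM, limit read from the data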
# Target sequence (P11712 whole entry, looked up): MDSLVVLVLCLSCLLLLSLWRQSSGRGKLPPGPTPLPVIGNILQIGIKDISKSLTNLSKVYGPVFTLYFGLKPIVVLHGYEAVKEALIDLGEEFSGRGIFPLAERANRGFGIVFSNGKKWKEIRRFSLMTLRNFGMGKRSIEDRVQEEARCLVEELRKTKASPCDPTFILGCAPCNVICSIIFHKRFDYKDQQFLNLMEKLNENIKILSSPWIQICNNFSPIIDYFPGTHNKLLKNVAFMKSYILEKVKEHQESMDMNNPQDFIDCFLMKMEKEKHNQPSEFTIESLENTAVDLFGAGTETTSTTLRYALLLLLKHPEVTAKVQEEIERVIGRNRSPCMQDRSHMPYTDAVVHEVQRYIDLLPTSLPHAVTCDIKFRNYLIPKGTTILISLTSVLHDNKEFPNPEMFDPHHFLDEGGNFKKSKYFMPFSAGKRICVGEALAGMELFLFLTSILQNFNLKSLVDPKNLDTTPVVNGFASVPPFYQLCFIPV
# CYP2C19 act: human CYP2C19 activators, primary screen, biochemical, luminescence; Cytochrome P450 2C19 (Homo sapiens), P33261; recombinant CYP2C19, luciferin-H EGE luminescence; hits give high values; 0 = fully inhibited enzyme, 1 = untreated enzyme; activation factor at 5 µM; 96,000 tested, under 10 active; AID 1025, 2008;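 active = activation factor of at least 2 at 5 µM in the primary screen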;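 note: 0 = wells with 2.5 mM tranylcypromine and 1 = vehicle-only wells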
# PostGolgi yeast: phenotypic screen on post-Golgi transport, primary screen; post-Golgi transport phenotypic cell assay; AID 739, 2007; hit rate 0.9% among 98,000; inhibition, % at 10 µM;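 note: yeast cells grown in 1536-well plates; yeast grown about 18 h at 30C before absorbance read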
# PostGolgi ctrl: growth inhibition of yeast control strain, primary screen, counter-screen for post-Golgi transport modulator project. efflux-deficient yeast background strain, growth absorbance A615, 16 h. inhibition, % at 10 µM. hit rate 5% among 98,000
# CYP2C9 act: human CYP2C9 activators, primary screen, biochemical, luminescence; recombinant CYP2C9, luciferin-H conversion; hits give high values; factor 1 = untreated enzyme, 0 = blocked; activation factor at 5 µM; hit rate 1.4% among 96,000;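 active = activation factor of 2 or more for CYP2C9 at a 5 µM dose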;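 note: 0 = sulfaphenazole-blocked wells and 1 = vehicle-only wells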
# An asterisk follows results filed as active; x = no result shown. Cut-off read from the data, not from the text of the source, unless noted: active = inhibition above about 30%; inactive = the rest.
SMILES,CYP2C19 inh,CYP2C9 inhib,CYP2C19 act,PostGolgi yeast,PostGolgi ctrl,CYP2C9 act
COc1ccc(CN2CCC(CNC(=O)NC3CCCCC3)CC2)cc1,4.2,-0.9,1,5.8,-1.9,1
Nc1ccc(-c2nc3ccc(-c4nc5ccccc5o4)cc3[nH]2)cc1,30.7,43.1,0.7,-8.9,4.2,0.6
O=[N+]([O-])c1cc(C(F)(F)F)ccc1Sc1ccc2ccccc2n1,-2.1,-2.7,1,-3.5,-0.6,1
COc1ccccc1NC(=O)CN(C)S(=O)(=O)c1ccc(F)cc1,55.9*,-128.7,0.4,3.2,1.2,2.3*
COc1cc(Sc2ccc(C)cc2)c(OC)cc1N,67.9*,35.2,0.3,-4.5,-2.3,0.6
Cc1c(C(=O)N(C)Cc2ccccc2)oc2ccc(S(=O)(=O)N3CCCC3)cc12,43.1,95.3*,0.6,1.4,29.0,0
O=C(CCNS(=O)(=O)c1cccc2nsnc12)Nc1ccc2c(c1)OCCO2,10.4,36.8,0.9,-3.4,16.1,0.6
O=C(CSc1n[nH]c(-c2ccco2)n1)N1c2ccccc2Sc2ccccc21,48.1,51.6*,0.5,2.2,15.1,0.5
COc1ccc(-c2cc(O)cc(O)c2)cc1,58.8*,59.7*,0.4,1.9,22.4,0.4
CNS(=O)(=O)c1cnccc1N1CCN(c2cccc(C(F)(F)F)c2)CC1,77.1*,47.4,0.2,13.0,28.4,0.5
O=S(=O)(Nc1ccn(-c2ccccc2)n1)c1ccc(Br)cc1,72.0*,98.9*,0.3,0.5,20.3,0
Cc1ccc(C(=O)N/C(=C/c2ccc(-c3cc(C(F)(F)F)ccc3Cl)o2)C(=O)NCc2cccnc2)cc1,39.0,57.6*,0.6,-2.8,18.8,0.4
COc1ccc2c(c1)C=C(C(=O)NCc1ccc(Cl)cc1)CO2,53.4*,62.0*,0.5,19.0,15.8,0.4
Cc1ccccc1C(=O)NC1CC(C)(C)NC(C)(C)C1,x,x,x,-0.8,-1.8,x
Fc1ccc(CNc2nc3ccccc3n3cnnc23)cc1,35.2,3.1,0.6,-7.0,-1.8,1
O=C(NCCC1=CCCCC1)C(=O)NCc1ccccc1Cl,2.3,12.7,1,1.3,33.8*,0.9
COc1ccccc1NC(=O)Cc1noc(CSc2cccc[n+]2[O-])n1,-3.1,-12.9,1,-5.9,17.5,1.1
Cc1cc(C)c2c(=O)[nH]c(SCC(=O)NCc3ccccc3)nc2n1,34.2,29.6,0.7,-1.1,-3.6,0.7
O=S(=O)(Cc1ccccc1)N1CCCC(c2nc(-c3ccc(F)cc3)no2)C1 (centres undefined),19.8,10.4,0.8,2.2,33.4*,0.9
Cc1cc(C)n(-c2ncc(-c3ccccc3)nn2)n1,12.1,-15.3,0.9,-0.4,13.8,1.2
Cc1cc2oc(=O)cc(CSc3nc(N)cc(N)n3)c2cc1C(C)C,0.0,77.0*,1,3.2,27.3,0.2
CSCC[C@H](NC(=O)OC(C)(C)C)c1nnc(SCc2cccc(F)c2)o1,80.0*,69.0*,0.2,14.4,5.9,0.3
O=C1CCNc2cc3ccccc3cc21,51.6*,24.4,0.5,5.4,12.3,0.8
COc1ccc(C2C3=C(CC(C)(C)CC3=O)Oc3ncn(Cc4ccccc4)c(=N)c32)cc1 (centres undefined),24.9,44.7,0.8,1.7,11.2,0.6
O=C(Nc1ccccc1)N1CCN(c2cccc(C(F)(F)F)c2)CC1,58.3*,-100.0,0.4,-5.0,4.2,2*
SMILES,CYP2C19 inh,CYP2C9 inhib,CYP2C19 act,PostGolgi yeast,PostGolgi ctrl,CYP2C9 act
CC(C)(C)c1cc(/C=N/NC(=O)Cc2nc3ccccc3[nH]2)cc(C(C)(C)C)c1O,92.9*,99.3*,0.1,4.3,15.3,0
O=C(Nc1cccc(F)c1)c1ccc(S(=O)(=O)NCC2CCCO2)cc1 (centres undefined),34.7,56.0*,0.7,17.1,-1.7,0.4
CCOC(=O)CN(C#N)c1nc(C)cc(C)n1,-3.7,-26.9,1,-6.7,0.7,1.3
COc1nc(NCCC2=CCCCC2)nc(OC)n1,16.7,19.7,0.8,0.3,20.4,0.8
CC1CCC(NCc2ccco2)CC1 (centres undefined),-19.9,-12.3,1.2,-10.9,10.2,1.1
CCCc1nnc(NC(=O)Cn2c(=O)sc3ccccc32)s1,64.0*,74.8*,0.4,4.5,-1.2,0.3
CCOc1ccc(C(=O)OCc2nnc(-c3cccs3)o2)cc1OC,67.8*,79.9*,0.3,17.9,12.4,0.2
COc1ccc(-c2nnc(SCC(=O)NCc3cccs3)n2C(C)C)cc1,65.9*,54.2*,0.3,-2.2,13.6,0.5
CC(C)(C)c1ccc(OCC(=O)NCc2ccco2)cc1,15.0,31.0,0.8,-11.9,8.1,0.7
O=C(Nc1ccc(C#Cc2ccccc2)cc1)C1CC1,-10.9,-131.2,1.1,0.8,8.5,2.3*
CC(C)CC(C)NNC(=O)c1cc2ccccc2[nH]1 (centres undefined),48.4,5.7,0.5,0.8,3.2,0.9
S=c1nc(-c2ccc(Br)cc2)oc2c1CCCC2,-7.3,1.0,1.1,1.8,-3.3,1
Cc1nc2c(C(=O)O)cnn2c(C)c1Cc1ccccc1F,-9.1,-19.2,1.1,0.8,6.4,1.2
Cc1[nH]c2ccccc2c1C(=O)CSc1nc2ccccc2[nH]1,31.3,-54.3,0.7,8.2,11.8,1.5
COC(=O)C(Cc1ccc(O)cc1)NC(=O)c1ccccc1OC (centres undefined),52.7*,-127.8,0.5,-4.3,-6.8,2.3*
CC1=C(CC(=O)c2ccc(Cl)cc2)C(=O)c2ccccc2C1=O,50.8*,44.3,0.5,-1.3,8.0,0.6
O=C(COc1ccccc1)Nc1cccc(-c2nc3cc4ccccc4cc3[nH]2)c1,44.0,80.0*,0.6,45.4*,19.7,0.2
COc1ccc(OC)c(S(=O)(=O)Nc2cccnc2)c1,26.4,1.1,0.7,5.6,-3.1,1
CS(=O)(=O)N1CCC(C(=O)NCc2ccncc2)CC1,15.6,59.4*,0.8,21.8,5.6,0.4
O=C(Nc1sc2c(c1C(=O)NCc1cccnc1)CCCC2)c1ccco1,78.5*,95.0*,0.2,-0.2,15.1,0.1
CCOn1c(-n2nc(C)cc2C)nc2ccccc2c1=O,62.8*,6.5,0.4,9.3,26.6,0.9
O=C1N=C(c2ccccc2)S/C1=C\c1cccs1,14.8,34.1,0.9,4.3,3.0,0.7
